# Assay results published in publication PMC7862700, “An all-to-all approach to the identification of sequence-specific readers for epigenetic DNA modifications on cytosine”.
# What was measured:
# Test in all cases: DAPPL (digital affinity profiling via proximity ligation, sequencing); 10 mM Tris-HCl pH 7.5, 50 mM NaCl, 1 mM DTT, 4% glycerol, room temperature, 30 min; GST-TFs on glutathione beads, 16-mer random dsDNA library, 0.1% formaldehyde crosslink after washing; high values mean tight binding
# FLI1 = molecular target: T1, FLI1 (Homo sapiens, UniProt Q01543 1-452); details: protein: recombinant; tags: N-terminal GST; dsDNA, one strand shown
# T1 sequence: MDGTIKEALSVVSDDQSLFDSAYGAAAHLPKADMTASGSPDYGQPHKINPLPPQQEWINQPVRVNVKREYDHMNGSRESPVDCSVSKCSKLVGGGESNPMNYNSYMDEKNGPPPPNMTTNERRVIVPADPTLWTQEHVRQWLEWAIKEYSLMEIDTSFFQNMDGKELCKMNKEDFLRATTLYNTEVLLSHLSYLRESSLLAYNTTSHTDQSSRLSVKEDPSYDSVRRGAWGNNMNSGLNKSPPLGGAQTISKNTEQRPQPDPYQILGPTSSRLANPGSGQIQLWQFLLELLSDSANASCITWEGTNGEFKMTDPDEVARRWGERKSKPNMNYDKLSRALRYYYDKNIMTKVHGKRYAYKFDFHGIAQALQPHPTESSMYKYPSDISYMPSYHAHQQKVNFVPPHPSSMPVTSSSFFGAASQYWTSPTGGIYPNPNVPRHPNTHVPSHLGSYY
# Summary of the method: (§1)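 After expression in yeast as GST fusions, human transcription factors were bound to glutathione beads, DNA-barcoded and mixed with a tag-only sample. The pools were incubated with 200 nmole of a 16-mer random double-stranded DNA library in Tris/NaCl/DTT/glycerol buffer (30 min, room temperature), washed and crosslinked with 0.1% formaldehyde. Proximity ligation with BsaI/T4 ligase ran for 1 h at 37 °C, before PCR amplification and sequencing on an Illumina NextSeq500. Binding signal is a hexamer's read frequency for a factor divided by its frequency for the tag-only sample.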
# ELK1 = molecular target: T2, ELK1 (Homo sapiens, UniProt P19419 1-428); details: protein: recombinant; tags: N-terminal GST; dsDNA, one strand shown
# T2 sequence: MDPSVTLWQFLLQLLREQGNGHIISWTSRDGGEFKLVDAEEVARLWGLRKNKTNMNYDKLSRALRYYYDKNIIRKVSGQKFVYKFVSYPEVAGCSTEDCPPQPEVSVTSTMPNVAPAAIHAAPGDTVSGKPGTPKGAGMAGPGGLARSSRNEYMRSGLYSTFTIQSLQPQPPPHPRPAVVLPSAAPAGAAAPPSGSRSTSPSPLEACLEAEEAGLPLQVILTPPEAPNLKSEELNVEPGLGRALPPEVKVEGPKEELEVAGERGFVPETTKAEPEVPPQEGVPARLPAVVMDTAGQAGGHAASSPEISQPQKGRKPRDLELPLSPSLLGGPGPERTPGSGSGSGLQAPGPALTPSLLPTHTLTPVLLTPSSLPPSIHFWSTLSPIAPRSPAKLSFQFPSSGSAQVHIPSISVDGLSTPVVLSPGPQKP
# Summary of the method: as §1
# GABPA = molecular target: T3, GABPA (Homo sapiens, UniProt Q06546 1-454); details: protein: recombinant; tags: N-terminal GST; dsDNA, one strand shown
# T3 sequence: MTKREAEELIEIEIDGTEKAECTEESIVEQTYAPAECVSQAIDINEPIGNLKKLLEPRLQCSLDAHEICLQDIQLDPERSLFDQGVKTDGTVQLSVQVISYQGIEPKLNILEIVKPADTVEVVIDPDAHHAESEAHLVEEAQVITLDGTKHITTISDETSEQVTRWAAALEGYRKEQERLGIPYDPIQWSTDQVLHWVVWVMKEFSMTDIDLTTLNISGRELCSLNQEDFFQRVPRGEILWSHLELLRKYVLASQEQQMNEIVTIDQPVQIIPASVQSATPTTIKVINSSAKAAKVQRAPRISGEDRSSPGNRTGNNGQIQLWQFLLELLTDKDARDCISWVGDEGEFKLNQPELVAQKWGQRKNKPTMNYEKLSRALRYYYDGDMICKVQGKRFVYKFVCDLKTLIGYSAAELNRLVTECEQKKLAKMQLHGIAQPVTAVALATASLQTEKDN
# Summary of the method: as §1
# ERG = molecular target: T4, ERG (Homo sapiens, UniProt P11308 1-479); details: protein: recombinant; tags: N-terminal GST; dsDNA, one strand shown
# T4 sequence: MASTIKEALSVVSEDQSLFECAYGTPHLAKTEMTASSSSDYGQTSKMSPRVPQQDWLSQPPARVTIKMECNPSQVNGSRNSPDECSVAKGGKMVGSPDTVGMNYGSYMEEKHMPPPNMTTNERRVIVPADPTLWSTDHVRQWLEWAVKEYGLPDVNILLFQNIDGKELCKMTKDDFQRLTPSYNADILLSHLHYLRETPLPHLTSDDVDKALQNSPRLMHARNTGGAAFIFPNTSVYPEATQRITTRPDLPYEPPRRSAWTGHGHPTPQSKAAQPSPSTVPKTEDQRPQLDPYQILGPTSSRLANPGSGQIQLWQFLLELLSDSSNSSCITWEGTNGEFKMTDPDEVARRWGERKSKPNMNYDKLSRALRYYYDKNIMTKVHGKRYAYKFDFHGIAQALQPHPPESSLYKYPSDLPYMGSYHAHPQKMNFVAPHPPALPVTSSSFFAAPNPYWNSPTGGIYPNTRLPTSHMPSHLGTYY
# Summary of the method: as §1
# ELF1 = ELF1 (Homo sapiens, UniProt P32519 1-619); details: protein: recombinant; tags: N-terminal GST; dsDNA, one strand shown
# Summary of the method: as §1
# EHF = molecular target: T5, EHF (Homo sapiens, UniProt Q9NZC4 1-300); details: protein: recombinant; tags: N-terminal GST; dsDNA, one strand shown
# T5 sequence: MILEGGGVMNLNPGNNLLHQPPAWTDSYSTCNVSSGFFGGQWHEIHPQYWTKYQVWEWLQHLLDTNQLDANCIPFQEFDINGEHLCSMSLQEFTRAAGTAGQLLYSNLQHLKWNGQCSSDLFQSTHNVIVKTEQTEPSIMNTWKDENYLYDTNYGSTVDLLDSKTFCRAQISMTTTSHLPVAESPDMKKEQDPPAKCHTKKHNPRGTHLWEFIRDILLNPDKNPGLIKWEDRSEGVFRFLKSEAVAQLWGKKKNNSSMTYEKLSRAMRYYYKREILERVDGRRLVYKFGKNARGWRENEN
# Summary of the method: as §1
# SPI1 = SPI1 (Homo sapiens, UniProt P17947 1-270); details: protein: recombinant; tags: N-terminal GST; dsDNA, one strand shown
# Summary of the method: as §1
# SPIB = SPIB (Homo sapiens, UniProt Q01892 1-262); details: protein: recombinant; tags: N-terminal GST; dsDNA, one strand shown
# Summary of the method: as §1
# ELK3 = molecular target: T6, ELK3 (Homo sapiens, UniProt P41970 1-407); details: protein: recombinant; tags: N-terminal GST; dsDNA, one strand shown
# T6 sequence: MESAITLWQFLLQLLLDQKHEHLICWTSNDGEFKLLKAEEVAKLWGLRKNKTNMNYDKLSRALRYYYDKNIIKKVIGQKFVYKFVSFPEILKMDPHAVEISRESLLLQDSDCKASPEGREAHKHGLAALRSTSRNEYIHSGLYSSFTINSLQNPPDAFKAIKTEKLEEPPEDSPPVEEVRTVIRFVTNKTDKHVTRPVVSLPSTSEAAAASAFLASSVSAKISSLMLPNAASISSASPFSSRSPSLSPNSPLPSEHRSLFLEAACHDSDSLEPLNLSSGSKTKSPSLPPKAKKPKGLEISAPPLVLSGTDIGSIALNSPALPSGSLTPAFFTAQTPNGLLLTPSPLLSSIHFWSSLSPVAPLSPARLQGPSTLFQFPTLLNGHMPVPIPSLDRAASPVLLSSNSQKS
# Summary of the method: as §1
# FEV = molecular target: T7, FEV (Homo sapiens, UniProt Q99581 1-238); details: protein: recombinant; tags: N-terminal GST; dsDNA, one strand shown
# T7 sequence: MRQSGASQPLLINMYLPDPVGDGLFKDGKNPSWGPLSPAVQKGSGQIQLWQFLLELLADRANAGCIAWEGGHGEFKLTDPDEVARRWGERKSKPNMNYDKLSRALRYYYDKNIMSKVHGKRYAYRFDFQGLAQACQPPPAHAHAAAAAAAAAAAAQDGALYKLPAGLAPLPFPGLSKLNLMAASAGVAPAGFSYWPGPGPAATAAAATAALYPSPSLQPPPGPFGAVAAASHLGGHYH
# Summary of the method: as §1
# ETV5 = ETV5 (Homo sapiens, UniProt P41161 1-510); details: protein: recombinant; tags: N-terminal GST; dsDNA, one strand shown
# Summary of the method: as §1
# HSF1 = HSF1 (Homo sapiens, UniProt Q00613 1-529); details: protein: recombinant; tags: N-terminal GST; chain copies: 3; dsDNA, one strand shown
# Summary of the method: as §1
# SPIC = molecular target: T8, SPIC (Homo sapiens, UniProt Q8N5J4 1-248); details: protein: recombinant; tags: N-terminal GST; dsDNA, one strand shown
# T8 sequence: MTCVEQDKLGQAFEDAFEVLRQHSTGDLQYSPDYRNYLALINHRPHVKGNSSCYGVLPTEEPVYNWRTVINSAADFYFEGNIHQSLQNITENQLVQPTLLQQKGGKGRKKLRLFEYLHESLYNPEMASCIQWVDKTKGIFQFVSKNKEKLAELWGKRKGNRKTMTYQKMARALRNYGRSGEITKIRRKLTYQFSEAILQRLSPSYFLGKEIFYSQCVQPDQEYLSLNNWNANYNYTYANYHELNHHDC
# Summary of the method: as §1
# ELF4 = ELF4 (Homo sapiens, UniProt Q99607 1-663); details: protein: recombinant; tags: N-terminal GST; dsDNA, one strand shown
# Summary of the method: as §1
# ELK4 = molecular target: T9, ELK4 (Homo sapiens, UniProt P28324-2 1-405); details: protein: recombinant; tags: N-terminal GST; dsDNA, one strand shown
# T9 sequence: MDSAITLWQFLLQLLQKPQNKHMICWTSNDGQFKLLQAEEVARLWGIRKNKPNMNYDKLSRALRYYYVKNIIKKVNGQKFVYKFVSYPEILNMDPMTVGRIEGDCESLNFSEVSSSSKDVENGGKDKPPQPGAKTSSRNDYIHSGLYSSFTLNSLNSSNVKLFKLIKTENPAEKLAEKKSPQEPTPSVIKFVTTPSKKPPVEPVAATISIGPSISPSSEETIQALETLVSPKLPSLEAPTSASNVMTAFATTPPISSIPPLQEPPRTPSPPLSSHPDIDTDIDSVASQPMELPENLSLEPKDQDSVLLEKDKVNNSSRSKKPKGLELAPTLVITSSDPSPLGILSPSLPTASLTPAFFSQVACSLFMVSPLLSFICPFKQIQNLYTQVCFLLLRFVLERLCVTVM
# Summary of the method: as §1
# ETV2 = molecular target: T10, ETV2 (Homo sapiens, UniProt O00321 1-342); details: protein: recombinant; tags: N-terminal GST; dsDNA, one strand shown
# T10 sequence: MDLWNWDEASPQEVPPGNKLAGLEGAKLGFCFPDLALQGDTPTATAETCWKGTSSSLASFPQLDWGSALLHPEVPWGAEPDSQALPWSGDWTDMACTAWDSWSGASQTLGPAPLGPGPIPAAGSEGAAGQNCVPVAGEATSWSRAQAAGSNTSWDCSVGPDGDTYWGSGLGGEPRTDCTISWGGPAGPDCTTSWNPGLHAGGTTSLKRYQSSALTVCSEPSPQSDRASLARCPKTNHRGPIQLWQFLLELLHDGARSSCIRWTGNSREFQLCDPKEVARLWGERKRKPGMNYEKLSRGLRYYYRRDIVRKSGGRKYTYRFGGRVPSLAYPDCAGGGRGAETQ
# Summary of the method: as §1
# ELF3 = molecular target: T11, ELF3 (Homo sapiens, UniProt P78545 1-371); details: protein: recombinant; tags: N-terminal GST; dsDNA, one strand shown
# T11 sequence: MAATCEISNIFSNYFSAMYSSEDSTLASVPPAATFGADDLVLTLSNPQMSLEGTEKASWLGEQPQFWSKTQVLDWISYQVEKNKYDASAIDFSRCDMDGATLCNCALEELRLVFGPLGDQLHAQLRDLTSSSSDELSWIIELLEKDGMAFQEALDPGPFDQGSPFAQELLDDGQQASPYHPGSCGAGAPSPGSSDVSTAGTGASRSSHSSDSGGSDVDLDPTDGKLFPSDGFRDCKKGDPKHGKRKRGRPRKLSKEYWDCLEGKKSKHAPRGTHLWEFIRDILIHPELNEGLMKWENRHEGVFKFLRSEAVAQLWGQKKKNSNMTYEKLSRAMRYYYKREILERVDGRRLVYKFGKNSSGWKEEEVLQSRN
# Summary of the method: as §1
# CRX = CRX (Homo sapiens, UniProt O43186 1-299); details: protein: recombinant; tags: N-terminal GST; dsDNA, one strand shown
# Summary of the method: as §1
# ETV1 = ETV1 (Homo sapiens, UniProt P50549 1-477); details: protein: recombinant; tags: N-terminal GST; dsDNA, one strand shown
# Summary of the method: as §1
# Sequence of SPIB (Q01892 whole entry): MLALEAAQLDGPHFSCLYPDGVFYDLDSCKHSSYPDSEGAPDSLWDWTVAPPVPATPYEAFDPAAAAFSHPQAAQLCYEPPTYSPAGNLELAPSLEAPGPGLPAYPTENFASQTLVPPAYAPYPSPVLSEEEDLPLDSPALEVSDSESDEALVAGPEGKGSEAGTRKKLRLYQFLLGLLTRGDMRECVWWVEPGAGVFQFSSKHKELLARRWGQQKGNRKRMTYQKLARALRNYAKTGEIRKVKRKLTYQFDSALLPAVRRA
# Sequence of ELF1 (P32519 whole entry): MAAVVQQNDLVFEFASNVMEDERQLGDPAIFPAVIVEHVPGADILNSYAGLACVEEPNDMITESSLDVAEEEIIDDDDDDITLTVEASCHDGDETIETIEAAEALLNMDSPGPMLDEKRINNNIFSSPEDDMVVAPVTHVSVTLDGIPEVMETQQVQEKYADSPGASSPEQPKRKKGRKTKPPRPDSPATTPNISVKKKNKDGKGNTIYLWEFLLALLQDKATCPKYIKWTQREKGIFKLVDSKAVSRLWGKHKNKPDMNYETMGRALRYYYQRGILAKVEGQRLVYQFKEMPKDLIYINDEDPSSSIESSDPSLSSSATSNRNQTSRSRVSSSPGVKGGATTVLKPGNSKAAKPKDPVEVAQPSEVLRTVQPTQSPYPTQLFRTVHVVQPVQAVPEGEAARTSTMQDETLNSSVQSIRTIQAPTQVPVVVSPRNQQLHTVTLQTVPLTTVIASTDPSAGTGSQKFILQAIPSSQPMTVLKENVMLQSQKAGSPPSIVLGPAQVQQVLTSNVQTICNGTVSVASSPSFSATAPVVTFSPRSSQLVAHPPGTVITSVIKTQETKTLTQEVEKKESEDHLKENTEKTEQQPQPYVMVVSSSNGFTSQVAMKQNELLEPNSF
# Sequence of ETV1 (P50549 whole entry): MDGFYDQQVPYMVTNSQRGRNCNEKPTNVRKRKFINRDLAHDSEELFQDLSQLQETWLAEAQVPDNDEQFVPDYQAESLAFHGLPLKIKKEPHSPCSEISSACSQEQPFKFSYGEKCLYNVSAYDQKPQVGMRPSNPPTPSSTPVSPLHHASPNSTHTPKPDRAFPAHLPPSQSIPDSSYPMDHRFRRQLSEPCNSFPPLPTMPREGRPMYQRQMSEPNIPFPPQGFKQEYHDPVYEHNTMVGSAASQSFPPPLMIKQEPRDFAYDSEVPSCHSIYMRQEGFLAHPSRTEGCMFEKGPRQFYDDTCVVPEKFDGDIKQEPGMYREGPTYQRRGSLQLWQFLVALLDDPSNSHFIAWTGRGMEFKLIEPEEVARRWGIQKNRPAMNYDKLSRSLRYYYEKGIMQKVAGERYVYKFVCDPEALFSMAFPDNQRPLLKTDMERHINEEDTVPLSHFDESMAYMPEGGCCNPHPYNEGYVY
# Sequence of CRX (O43186 whole entry): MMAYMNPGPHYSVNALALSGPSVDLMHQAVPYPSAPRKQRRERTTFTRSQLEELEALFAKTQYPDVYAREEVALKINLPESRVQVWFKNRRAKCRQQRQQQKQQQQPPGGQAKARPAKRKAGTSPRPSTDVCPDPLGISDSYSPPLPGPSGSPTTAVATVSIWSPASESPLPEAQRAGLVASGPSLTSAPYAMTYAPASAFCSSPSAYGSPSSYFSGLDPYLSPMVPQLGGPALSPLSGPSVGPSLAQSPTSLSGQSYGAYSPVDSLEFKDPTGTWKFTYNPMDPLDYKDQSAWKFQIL
# Sequence of HSF1 (Q00613 whole entry): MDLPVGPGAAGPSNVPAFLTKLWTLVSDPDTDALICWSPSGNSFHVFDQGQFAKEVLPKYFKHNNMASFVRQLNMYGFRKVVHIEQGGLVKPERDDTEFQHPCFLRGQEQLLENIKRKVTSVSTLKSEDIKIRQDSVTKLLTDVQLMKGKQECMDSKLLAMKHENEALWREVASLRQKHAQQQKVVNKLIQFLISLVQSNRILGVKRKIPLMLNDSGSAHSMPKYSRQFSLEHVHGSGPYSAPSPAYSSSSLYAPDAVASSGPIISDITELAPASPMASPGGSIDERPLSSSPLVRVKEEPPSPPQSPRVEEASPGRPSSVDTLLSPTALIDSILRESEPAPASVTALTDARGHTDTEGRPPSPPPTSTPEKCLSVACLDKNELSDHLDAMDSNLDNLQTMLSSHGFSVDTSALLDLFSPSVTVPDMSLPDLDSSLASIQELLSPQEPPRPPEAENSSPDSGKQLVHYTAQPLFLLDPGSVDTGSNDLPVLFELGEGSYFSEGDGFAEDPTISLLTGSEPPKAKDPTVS
# Sequence of ETV5 (P41161 whole entry): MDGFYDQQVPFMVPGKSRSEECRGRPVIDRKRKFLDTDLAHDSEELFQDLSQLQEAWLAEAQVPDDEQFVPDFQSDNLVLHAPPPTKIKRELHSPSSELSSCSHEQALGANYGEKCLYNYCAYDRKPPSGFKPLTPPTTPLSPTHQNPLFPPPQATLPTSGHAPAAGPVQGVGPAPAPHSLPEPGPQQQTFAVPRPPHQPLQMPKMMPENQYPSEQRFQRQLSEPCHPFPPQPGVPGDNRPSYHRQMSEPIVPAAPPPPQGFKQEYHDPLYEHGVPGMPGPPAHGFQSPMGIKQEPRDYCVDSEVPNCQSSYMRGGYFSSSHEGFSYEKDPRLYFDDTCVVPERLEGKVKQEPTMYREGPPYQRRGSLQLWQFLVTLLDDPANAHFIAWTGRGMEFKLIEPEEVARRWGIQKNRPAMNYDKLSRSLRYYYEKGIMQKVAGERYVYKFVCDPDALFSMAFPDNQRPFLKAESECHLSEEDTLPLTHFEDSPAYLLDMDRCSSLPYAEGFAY
# Sequence of ELF4 (Q99607 whole entry): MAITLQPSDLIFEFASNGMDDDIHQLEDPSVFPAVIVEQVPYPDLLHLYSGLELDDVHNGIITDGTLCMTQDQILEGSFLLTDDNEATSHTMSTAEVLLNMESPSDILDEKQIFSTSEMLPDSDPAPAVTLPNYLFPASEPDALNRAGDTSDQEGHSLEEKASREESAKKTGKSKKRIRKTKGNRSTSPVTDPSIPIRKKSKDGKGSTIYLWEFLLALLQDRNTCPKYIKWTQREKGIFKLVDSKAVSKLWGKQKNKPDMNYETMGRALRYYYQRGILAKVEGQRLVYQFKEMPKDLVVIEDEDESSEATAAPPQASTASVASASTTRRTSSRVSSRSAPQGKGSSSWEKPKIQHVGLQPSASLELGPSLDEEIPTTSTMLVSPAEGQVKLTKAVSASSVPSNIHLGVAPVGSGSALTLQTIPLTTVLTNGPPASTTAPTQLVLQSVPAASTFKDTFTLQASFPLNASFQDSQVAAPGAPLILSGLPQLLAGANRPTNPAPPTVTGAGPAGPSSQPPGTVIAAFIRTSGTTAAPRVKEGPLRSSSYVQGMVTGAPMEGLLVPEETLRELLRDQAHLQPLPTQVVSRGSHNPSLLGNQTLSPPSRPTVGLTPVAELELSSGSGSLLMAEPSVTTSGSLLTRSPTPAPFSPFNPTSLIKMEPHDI
sequence,measurement,setting,value
TAAATC,binding signal,FLI1,"1.15 fold enrichment (6-mer frequency, TF over GST control)"
same,binding signal,ELK1,"1.28 fold enrichment (6-mer frequency, TF over GST control)"
same,binding signal,GABPA,"1.24 fold enrichment (6-mer frequency, TF over GST control)"
same,binding signal,ERG,"1.2 fold enrichment (6-mer frequency, TF over GST control)"
same,binding signal,ELF1,"1.23 fold enrichment (6-mer frequency, TF over GST control)"
same,binding signal,EHF,"1.17 fold enrichment (6-mer frequency, TF over GST control)"
same,binding signal,SPI1,"1.21 fold enrichment (6-mer frequency, TF over GST control)"
same,binding signal,SPIB,"1.12 fold enrichment (6-mer frequency, TF over GST control)"
same,binding signal,ELK3,"1.35 fold enrichment (6-mer frequency, TF over GST control)"
same,binding signal,FEV,"1.21 fold enrichment (6-mer frequency, TF over GST control)"
same,binding signal,ETV5,"1.23 fold enrichment (6-mer frequency, TF over GST control)"
same,binding signal,HSF1,"1.9 fold enrichment (6-mer frequency, TF over GST control)"
same,binding signal,SPIC,"1.2 fold enrichment (6-mer frequency, TF over GST control)"
same,binding signal,ELF4,"1.3 fold enrichment (6-mer frequency, TF over GST control)"
same,binding signal,ELK4,"1.27 fold enrichment (6-mer frequency, TF over GST control)"
same,binding signal,ETV2,"1.12 fold enrichment (6-mer frequency, TF over GST control)"
same,binding signal,ELF3,"1.2 fold enrichment (6-mer frequency, TF over GST control)"
same,binding signal,CRX,"2.81 fold enrichment (6-mer frequency, TF over GST control)"
same,binding signal,ETV1,"1.26 fold enrichment (6-mer frequency, TF over GST control)"
